An excerpt weighted towards active compounds, which were near 5.8% of everything screened.
Gal4-VP16 FLuc – VP16 counterscreen qHTS for inhibitors of ROR gamma transcriptional activity | 310,000 compounds, 3.5% hits | AID 2546, 2010 | Potency, µM (doses to about 53.6 µM), actives largely listed as inhibitors | Drosophila S2 Gal4-VP16 UAS-luciferase, luminescence, 20 h;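 also: Gal4-VP16 expression switched on by copper sulfate through the metallothionein promoter; nearly all actives have a fitted effect of over 50% in size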
TRPV1 PAM – HTS Assay for Compounds that Act as Potentiators of the Vanilloid Receptor 1; TRPV1-expressing cells, Fluo-8 calcium influx, capsaicin EC20 potentiation; AID 540277, 2011; Transient receptor potential cation channel subfamily V member 1 (Homo sapiens), Q8NER1; 320,000 compounds, 0.02% hits; potentiation, % at 8.33 µM; in the data active = potentiation above about 80%; inconclusive = between about 30% and that limit
Target sequence (Q8NER1 whole entry, looked up): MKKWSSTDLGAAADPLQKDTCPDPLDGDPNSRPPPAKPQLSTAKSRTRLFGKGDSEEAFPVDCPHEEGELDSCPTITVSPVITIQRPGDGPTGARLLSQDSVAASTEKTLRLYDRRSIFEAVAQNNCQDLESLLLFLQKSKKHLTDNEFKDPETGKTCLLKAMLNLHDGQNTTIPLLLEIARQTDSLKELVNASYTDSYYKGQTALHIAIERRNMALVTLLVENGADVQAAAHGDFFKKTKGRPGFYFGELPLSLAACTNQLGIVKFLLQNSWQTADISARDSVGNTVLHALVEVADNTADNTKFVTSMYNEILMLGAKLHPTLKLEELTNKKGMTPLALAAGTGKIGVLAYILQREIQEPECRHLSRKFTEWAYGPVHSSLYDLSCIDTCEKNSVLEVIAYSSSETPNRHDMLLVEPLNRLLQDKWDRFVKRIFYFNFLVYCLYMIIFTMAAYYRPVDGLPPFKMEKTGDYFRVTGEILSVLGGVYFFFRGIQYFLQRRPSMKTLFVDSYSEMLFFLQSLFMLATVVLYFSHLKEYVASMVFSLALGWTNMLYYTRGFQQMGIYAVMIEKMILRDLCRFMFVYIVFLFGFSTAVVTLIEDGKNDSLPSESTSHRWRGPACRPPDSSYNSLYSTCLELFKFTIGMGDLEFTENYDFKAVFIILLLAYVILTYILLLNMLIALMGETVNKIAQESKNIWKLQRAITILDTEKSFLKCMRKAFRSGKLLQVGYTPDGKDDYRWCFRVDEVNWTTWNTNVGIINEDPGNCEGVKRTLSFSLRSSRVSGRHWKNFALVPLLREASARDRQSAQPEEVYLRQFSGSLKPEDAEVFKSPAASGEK
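Fluo-8 calcium influx in TRPV1-expressing cells, kinetic read (ex 480/em 520 nm). Compound added and read 3 min for agonist activity, followed by capsaicin at EC20 final and 2 min further read for enhancement.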
TRPV1 agonist – HTS Assay for Compounds that Act as Agonists of the Vanilloid Receptor 1; 320,000 compounds, 0.19% hits; Transient receptor potential cation channel subfamily V member 1 (Homo sapiens), Q8NER1; TRPV1-expressing cells, Fluo-8 calcium influx, agonist mode; activation, % at 8.33 µM; AID 540275, 2011; in the data active = activation above about 80%; inconclusive = between about 30% and that limit
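TRPV1-expressing cells were cultured overnight at 35.5C and loaded with Fluo-8 calcium dye for 40 to 90 min at room temperature. After a 10 s baseline, compound was added and calcium influx was read kinetically for 3 min (ex 480/em 520 nm).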
uPA surface inh – qHTS for Inhibitors of Cell Surface uPA Generation | cell surface uPA generation assay, qHTS | Potency, µM (doses to about 38.3 µM), most hits filed as inhibitors | 330,000 compounds, 0.31% hits | AID 540303, 2011; active = well fitted inhibition curve with a large enough effect; inconclusive = small, poorly fitted or top-dose-only effect; inactive = no such curve, though single readings can be large or run the other way; tested in mouse RAW 264.7 cells; also: nearly all actives have a fitted effect of over 55% in size
RORgamma inh – qHTS for inhibitors of ROR gamma transcriptional activity. Nuclear receptor ROR-gamma (Mus musculus), P51450. Drosophila S2 Gal4-RORgamma UAS-luciferase reporter, 20 h. Potency, µM (series often up to 53.6 µM), usual class: inhibitors. 310,000 compounds, 5.4% hits; also: nearly all actives have a fitted effect of over 60% in size
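Drosophila S2 cells stably expressing Gal4-DBD/mouse RORγ fusion under metallothionein promoter plus UAS-luciferase; compound 1 h, then 700 uM CuSO4 induction for 20 h at ambient temperature; inhibition read as reduced luminescence.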
Of the large screens only hits and unclear results are named; the others gave an inactive call; ! = not active in a repeat. Unless noted, calls follow the shape of the dose curve; as a rule, active = well fitted curve in the direction sought with a large enough effect; inconclusive = small, poorly fitted or top-dose-only effect, or another doubt; inactive = no such curve, though single readings can be large; an effect the other way counts as inactive or inconclusive.

CCn1c2ccccc2c2cc(NC(=O)c3cc(OC)cc(OC)c3)ccc21	Gal4-VP16 FLuc inconclusive, uPA surface inh 2.2µM
CCOc1ccccc1N1CN(CC)CNC1=S	RORgamma inh inconclusive
COc1ccc(C(=O)O/N=C(\N)c2ccccc2)cc1	Gal4-VP16 FLuc inconclusive, RORgamma inh inconclusive
C=CC(=O)CC	none (no result: TRPV1 PAM, TRPV1 agonist, uPA surface inh)
CCCCNc1nc(C)nc2c1nc(-c1ccccc1)n2CCN1CCCCC1	RORgamma inh 14.1µM (no result: TRPV1 PAM, TRPV1 agonist, uPA surface inh)
NC(=O)C1c2ccccc2CCc2ccccc21	none (no result: TRPV1 PAM, TRPV1 agonist, uPA surface inh)
CNc1nc(-c2ccccc2)[n+](-c2ccc(C)cc2)s1	Gal4-VP16 FLuc 7.1µM, RORgamma inh 7.9µM
COc1cccc(/C=C2\SC(=S)N(CCCC(=O)N3CCCCC3CCO)C2=O)c1 (stereo unspecified)	Gal4-VP16 FLuc 2.8µM, TRPV1 PAM inconclusive, RORgamma inh 3.5µM
CC1=C(C(=O)OCc2ccccc2)C(c2ccc(Cl)cc2)NC(=O)N1CCCC(=O)O (stereo unspecified)	RORgamma inh 16µM
COCc1nnc(NC(=O)CSc2ccccc2)s1	RORgamma inh inconclusive
N#Cc1c(-c2cccs2)cc(-c2cccs2)[nH]c1=O	none
CC(=O)O[C@](C)(CCC=C(C)C)C1CC=C(C)CC1 (stereo partly specified)	none (no result: TRPV1 PAM, TRPV1 agonist, uPA surface inh)
Cc1ccc(S(=O)(=O)Nc2cc(-c3nn(C)c(=O)c4ccccc34)ccc2N2CCOCC2)cc1	none (no result: uPA surface inh)
CC(C)n1c(CSCc2ccc(Cl)cc2Cl)n[nH]c1=S	Gal4-VP16 FLuc 3.2µM, RORgamma inh 1.4µM
Cc1ccc(-c2ccc(/C=C3\C(=O)ON=C3c3ccccc3)o2)c([N+](=O)[O-])c1	Gal4-VP16 FLuc 16µM, RORgamma inh inconclusive (no result: uPA surface inh)
COc1ccc2[nH]c(C)c(CCNC(=S)Nc3ccc(F)cc3)c2c1	Gal4-VP16 FLuc 3.5µM, RORgamma inh 4µM
O=C1CCN(CCc2ccccc2)CCN1C(CSc1ccc(Br)cc1)Cc1ccccc1 (stereo unspecified)	RORgamma inh inconclusive (no result: TRPV1 PAM, TRPV1 agonist, uPA surface inh)
C/C(CC(=O)Nc1ccc(N(C)C)cc1)=N\NC(=O)c1ccc(F)cc1	Gal4-VP16 FLuc inconclusive, RORgamma inh 1.8µM
O=C(O)c1cccc(-n2sc3ccccc3c2=O)c1	uPA surface inh inconclusive (no result: Gal4-VP16 FLuc, RORgamma inh)
C/C(=N\NC(=O)c1nc2ccccn2c1C)c1cc2ccccc2o1	Gal4-VP16 FLuc inconclusive, RORgamma inh 13µM (no result: uPA surface inh)
CCCCNC(=S)Nc1ccc(SC(F)F)cc1	none
O=c1c2cc(Br)ccc2[nH]c(=S)n1Cc1ccccn1	Gal4-VP16 FLuc inconclusive, RORgamma inh 2.8µM
COc1ccc(-c2cc(C(F)(F)F)nc(-n3ccnc3C)n2)cc1	Gal4-VP16 FLuc inconclusive, RORgamma inh 11µM
COC(=O)c1cn(NC(=O)c2ccc(OC)c(OC)c2)c(=O)c2ccccc12	TRPV1 PAM inconclusive, RORgamma inh inconclusive
CCn1c2ccccc2c2cc(/C=N/NC(=O)c3ccncc3)ccc21	Gal4-VP16 FLuc inconclusive, RORgamma inh 8.9µM
O=C(NNc1nc2ccc(F)cc2s1)c1cccc(F)c1	Gal4-VP16 FLuc inconclusive, RORgamma inh 4µM
CCCCC(=O)N(Cc1ccc2c(c1)OCO2)Cc1nc2ccccc2c(=O)[nH]1	RORgamma inh 11.2µM
COc1cccc(Nc2ncc3ncc(=O)n(C)c3n2)c1	RORgamma inh inconclusive (no result: TRPV1 PAM, TRPV1 agonist, uPA surface inh)
CCn1cc(CN2CCC(n3nccc3NC(=O)c3cccc(F)c3)CC2)c(C)n1	none
CCOCCCNC(=O)COC(=O)/C=C/c1ccc(S(=O)(=O)N2CCc3ccccc32)cc1	none
CC(C)Cn1nnnc1S(=O)(=O)CCc1ccccc1	none (no result: TRPV1 PAM, TRPV1 agonist, uPA surface inh)
Cn1c(/C(C#N)=C(\O)c2ccc(Br)s2)nc2ccccc21	Gal4-VP16 FLuc inconclusive, RORgamma inh 3.5µM
CCOc1cc(C=NN=C2c3ccccc3-c3ccccc32)ccc1O	none (no result: Gal4-VP16 FLuc, TRPV1 PAM, TRPV1 agonist, RORgamma inh)
